About 130 (0.43%) of roughly 30,000 compounds were called active. Cut-off read from the data, not from the text of the source: active = activation above about 65%; inactive = the rest. This excerpt belongs to a sample that is enriched for actives.

The record followed here is PubChem BioAssay AID784 (The Scripps Research Institute Molecular Screening Center, 2007).

In this assay the target is Lysosomal acid glucosylceramidase (Homo sapiens) (UniProt P04062). Kind of assay: raising glucocerebrosidase activity, Gaucher cells – primary screen (AID 784).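 Note: 0% = vehicle wells and 100% = positive control wells.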 To be noted: L444P Gaucher fibroblasts, 4-MU-glucoside fluorescence, 3 days; at 10 µM; hits give high values.
Lysosomal acid glucosylceramidase (Homo sapiens), sequence (P04062 whole entry L483P): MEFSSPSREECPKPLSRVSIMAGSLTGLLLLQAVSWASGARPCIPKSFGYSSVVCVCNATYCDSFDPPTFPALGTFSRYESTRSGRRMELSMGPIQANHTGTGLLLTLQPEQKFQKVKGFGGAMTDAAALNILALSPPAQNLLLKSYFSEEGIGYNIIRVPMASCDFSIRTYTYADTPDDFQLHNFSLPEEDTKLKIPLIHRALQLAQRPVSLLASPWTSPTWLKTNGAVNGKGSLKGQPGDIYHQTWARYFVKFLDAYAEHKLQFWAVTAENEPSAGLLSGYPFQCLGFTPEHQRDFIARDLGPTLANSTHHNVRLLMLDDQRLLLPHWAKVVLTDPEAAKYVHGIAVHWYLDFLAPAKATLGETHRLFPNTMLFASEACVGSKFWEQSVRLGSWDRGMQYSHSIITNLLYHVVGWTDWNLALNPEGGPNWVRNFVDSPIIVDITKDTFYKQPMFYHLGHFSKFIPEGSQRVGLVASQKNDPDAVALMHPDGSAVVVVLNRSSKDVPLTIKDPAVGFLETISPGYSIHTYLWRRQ
Regarding `CCOC(=O)c1cc(-c2nnc(-c3cc(OC)c(OC)c(OC)c3)o2)c(C)nc1C`, the activation was -21.7% (inactive).

As for `Cn1c(SCC(=O)c2cccs2)nnc1-c1ccco1`, the activation was -23% (inactive). With `CCc1c(C)nc(N)n2c(SCC(=O)N3CCN(c4ccccc4)CC3)nnc12` the figure was -9.46% (inactive); with `CC(C)(C)c1nc(NCC2CCCO2)c2nnn(Cc3ccccc3)c2n1` (stereo not given), -23.9% (inactive). With `COc1ccc2nc(N3CCCC(O)C3)c(C#N)cc2c1` (stereo not given) the figure was -3.51% (inactive); with `O=C(CN1CCN(c2nc(-c3ccccc3)cs2)CC1)NCc1ccc2c(c1)OCO2`, -22.9% (inactive); with `CC(=O)N1CCC(C(=O)Nc2nc(-c3ccccc3)ns2)CC1`, -7.15% (inactive). Regarding `CC1(c2ccccc2Cl)NC(=O)N(CC(=O)NC(=O)NCc2ccco2)C1=O` (stereo not given), the activation was -9.6% (inactive).

For `CC(C)Cn1c(N)c(C(=O)NCc2cccs2)c2nc3ccccc3nc21`, the activation is 73.7% (active). As for `CN(C(=O)CSc1nnnn1-c1ccccc1)C1CCCCC1`, the figure is -16.5% (inactive); as for `CCCc1nnc(NC(=O)c2cc(OC)cc(OC)c2)s1`, -49.8% (inactive); as for `CCOC(=O)C1(Cc2ccc(O)cc2)NC(c2ccccc2F)C2C(=O)N(C)C(=O)C21` (stereo not given), 102% (active). With `c1ccc(-c2oc3ncnc(N4CCOCC4)c3c2-c2ccccc2)cc1`, the activation is -12.4% (inactive). For `Cc1cccc(N2CC(C)Cn3c2nc2c3c(=O)n(CC(=O)OCc3ccccc3)c(=O)n2C)c1` (stereo not given), the activation was -17.9% (inactive).

With `CC(=O)c1cnc(Nc2nc(C)c3cc(C)ccc3n2)nc1C`, the activation was 13.5% (inactive). As for `CCCc1nnc(NC(=O)CN2C(=O)c3ccccc3S2(=O)=O)s1`, the figure is -21.6% (inactive).

In the case of `COc1c(C)cccc1C(=O)Nc1cc(Cl)ccc1N1CCOCC1`, the activation was -42.8% (inactive). In the case of `Cc1cccc(OCc2nnc(SCn3nnc4ccccc4c3=O)o2)c1`, the activation is 4.49% (inactive). With `COCCCNC(=O)Cn1cc(C(=O)C2CC2)c2ccccc21` the figure was 72.8% (active). With `O=c1nc(N2CCOCC2)nc2n1CCO2` the figure was 0.48% (inactive); with `COc1ccccc1CNCc1cccs1`, -7.11% (inactive); with `COc1ccc(-c2csc(N3CCN(Cc4ccc5c(c4)OCO5)CC3)n2)cc1`, -17.4% (inactive). As for `CN(C(=O)c1ccno1)c1nnc(-c2cccnc2)s1`, the figure is -12.7% (inactive); as for `CCCc1nc(SCC(=O)Nc2ccccc2OC)c2c(=O)n(C)c(=O)n(C)c2n1`, -10.4% (inactive).

As for `CC(=O)c1ccc(-n2nnnc2SCC(=O)N2CCN(C(=O)c3ccco3)CC2)cc1`, the activation is -18.5% (inactive).
